IL-2 act – IL-2 activation | IL-2 activation reporter assay, cell-based qHTS; stimulated with anti-CD3/CD4/CD28 beads; in transgenic mouse T cells | activation, % (series mostly up to about 46 µM) | 0.065% of 360,000 active; in the data active means activation above about 50%; inconclusive means mostly about 30% to 49%; further: 0% is about no effect
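Readout: EGFP and DsRed signals by fluorescent plate cytometry. Unstimulated transgenic mouse T cells received compound 60 min before antibody-bead stimulation, then incubated 18 h at 37 degrees C.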
gsp antag – antagonists of gsp mutant (McCune-Albright syndrome); gsp-mutant cells, cAMP HTRF, 30 min; Potency, µM (highest dose often 76.9 µM), without a hit: at the highest dose activity change, negative = inhibition, usual class: inhibitors; 0.4% of 340,000 active; AID 624288; calls by dose curve; cell line not stated here;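 further: intracellular cAMP measured with PDE inhibitor Ro 20-1724 present during compound exposure; potency means the concentration at half of the fitted maximal effect; on the % scale 0 is the no-effect control and ±100 the full control effect; nearly all actives have a fitted effect of over 65% in size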
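G418-selected cells were plated in DMEM/10% FBS for 16-24 h at 37C, then treated with compounds plus the PDE inhibitor […] (300 uM solution added) for 30 min at 37C. Intracellular cAMP was measured by HTRF after 30 min lysis at room temperature.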
gsp agonist – agonists of gsp mutant (McCune-Albright syndrome) | gsp mutant cells, cAMP HTRF, 30 min | Potency, µM (highest dose often 76.9 µM), for inactives: top-dose activation (cAMP increase), most hits filed as activators | 0.13% of 340,000 active | AID 624287; active means well fitted activation curve with a large enough effect; inconclusive means small, poorly fitted or top-dose-only effect, or another doubt; inactive means no such curve, though single readings can be large or run the other way; cell line not stated here;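 further: phosphodiesterase inhibitor Ro 20-1724 added with compounds to block cAMP breakdown; potency means the concentration at half of the fitted maximal effect; nearly all actives have a fitted effect of over 60% in size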
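Cells in DMEM/10% FBS with G418 were pretreated with compounds in DMSO plus […] (300 uM stock) for 30 min at 37C. cAMP was measured by HTRF (cAMP-d2 plus anti-cAMP antibody-K) after 30 min at room temperature.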
BRCA1 expr act – activators of BRCA1 expression; 1.1% of 380,000 active; MCF7-BRCA1-FFLuc reporter, luminescence, 48 h; response scale: scaled: vehicle 0%, 10 µM genistein 100%; Potency, µM (titrated, usually from 46.1 µM), for the others: at the highest dose activation, actives largely listed as activators; further: potency means the concentration at half of the fitted maximal effect; nearly all actives have a fitted effect of over 80% in size
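First, MCF7-BRCA1-FFLuc cells (2000/well) attach for 2 h; next, compounds are pin-added and incubated 48 h at 37 °C; finally, luciferase reagent is added and luminescence read after 15 min.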
IDH1 R132H inh – human IDH1 R132H inhibition | IDH1-R132H enzyme, NADPH consumption, diaphorase/resazurin fluorescence | Potency, µM (highest dose often 76.6 µM), for inactives: at the highest dose activity change, negative = inhibition, usual class: inhibitors | 0.093% of 390,000 active | O75874; further: potency means the concentration at half of the fitted maximal effect; on the % scale 0 is the no-effect control and ±100 the full control effect; nearly all actives have a fitted effect of over 65% in size
Target sequence (O75874 whole entry R132H, stated change not applied): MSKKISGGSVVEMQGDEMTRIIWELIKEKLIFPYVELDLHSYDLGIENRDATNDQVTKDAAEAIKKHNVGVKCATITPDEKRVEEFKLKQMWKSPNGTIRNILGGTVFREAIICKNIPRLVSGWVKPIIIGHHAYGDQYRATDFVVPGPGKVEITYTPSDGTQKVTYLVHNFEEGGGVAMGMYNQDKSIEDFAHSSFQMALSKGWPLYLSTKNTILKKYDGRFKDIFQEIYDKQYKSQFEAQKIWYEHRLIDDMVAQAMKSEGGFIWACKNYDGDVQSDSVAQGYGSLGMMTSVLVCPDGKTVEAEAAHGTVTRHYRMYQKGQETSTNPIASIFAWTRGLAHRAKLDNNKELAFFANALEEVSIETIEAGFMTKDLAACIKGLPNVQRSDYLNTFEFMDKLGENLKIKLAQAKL
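IDH1-R132H (0.5 ug/mL dispensed) in pH 7.5 Tris buffer was preincubated 30 min with compound, then given a substrate mix of 0.016 mM NADPH and 2 mM alpha-KG for 80 min at room temperature; remaining NADPH was read by diaphorase/resazurin fluorescence.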
* hit, by the source's call; ? = inconclusive; nt = no result given; [ ] = another dose, or the depositor's remark. Sampled rows, rich in hits. Any-hit rate of the full collection: about 1.5%. Unless noted, the call rests on the fitted dose curve; in most records, active means well fitted curve in the direction sought with a large enough effect; inconclusive means small, poorly fitted or top-dose-only effect, or another doubt; inactive means no such curve, though single readings can be large; an effect the other way counts as inactive or inconclusive.

SMILES	IL-2 act	gsp antag	gsp agonist	BRCA1 expr act	IDH1 R132H inh
c1ccc(-c2cc(-c3ccccc3)[n+](-c3ccccc3)c(-c3ccccc3)c2)cc1	-3.8	50.1µM*	-4.9%[15.4 µM]	-66.6%	-0.9%
COc1ccc(C=C2C(=O)NC(=S)NC2=O)cc1	-0.4	-0.2%	3.0%	3.0%	5.9%
Cc1cccc(N2C(=O)NC(=O)/C(=C\c3ccc4c(c3)CCCN4Cc3ccccc3)C2=O)c1	-1.3	-3.8%	0.0%	-55.3%	52.1µM*
Nc1ncc(S(=O)(=O)c2ccc(Cl)cc2)c(N)n1	-2.6	3.2%	28.4%	21.0%	21.5%
[O-]/[N+](=C/c1cccnc1)c1ccc(Br)cc1	-3.2	2.3%	-2.7%	11.2µM*	4.7%
C[n+]1c(-c2ccccc2)c2cc(N)ccc2c2ccc(N)cc21	1.9	35.5µM*	nt	-48.7%	14.7%
O=C(Nc1ccc(OC(F)(F)F)cc1)Oc1ccccc1N1CCCCC1	-0.4	6.9%	6.3%	20.1%	-3.4%
Cc1nn(CC(C)C)c(Cl)c1C(=O)NC1CCC(C)CC1 (stereo unspecified)	0.8	8.5%	7.8%[15.4 µM]	3.16µM*	-2.0%
CN(C(=O)c1cccc(N2C(=O)C3C4C=CC(C4)C3C2=O)c1)C1CCCCC1 (stereo unspecified)	2.0	3.2%	0.3%	2.3%	-9.7%
CN(CC(=O)N1CCc2ccccc21)S(=O)(=O)c1cccs1	0.1	0.8%	-9.7%	3.98µM*	6.4%
Nc1ccccc1C(=O)OCC(=O)N1CCc2ccccc21	-0.4	5.5%	-5.4%[15.4 µM]	?	4.0%
CCOC(=O)c1ccccc1C(=O)OCC	-0.2	2.9%	nt	1.4%	nt
CCN(CC(=O)Nc1ccccc1C(F)(F)F)C(=O)CCSc1ccc(F)cc1	-1.0	-6.0%	?	-27.4%	2.7%
COc1ccc(OC)c(N=Cc2c(O)n(Cc3ccccc3)c(=S)[nH]c2=O)c1	79.6*	13.7%	9.6%[15.4 µM]	-37.6%	6.9%
Cc1ccc([C@H]2N[C@]3(CCCN(Cc4ccc(C(F)(F)F)cc4)C3=O)[C@H]3C(=O)N(Cc4ccccc4)C(=O)[C@@H]23)cc1	-3.8	nt	?	-14.5%	18.8%
Cc1nc2ccc(NC(=O)c3ccc(Cl)s3)cc2s1	-2.4	-19.2%	-13.2%	3.55µM*	3.8%
Cc1cccc(OCCNc2ncccc2[N+](=O)[O-])c1	-2.3	nt	9.3%	11.2µM*	12.2%
O=C1NC(=S)NC(=O)C1=Cc1ccc(OCc2ccccc2)cc1	2.2	0.7%	6.0%[15.4 µM]	12.6µM*	-0.4%
C[C@@H]1CNC(=O)c2c(C(=O)Nc3ccc(CNC(=O)OC(C)(C)C)cc3)ncn21	-5.5	nt	?	-43.2%	0.5%
CCOC(=O)c1sc(=NC(=O)c2ccc(C)c(C)c2)n(C)c1C	0.1	-11.4%	25.4%[15.4 µM]	3.16µM*	-8.8%
Cc1[nH]n(-c2ccccc2)c(=O)c1C(c1ccc([N+](=O)[O-])cc1)c1c(C)[nH]n(-c2ccccc2)c1=O	19.7	25.1µM*	?	-15.5%	-7.1%
Cc1ccc(NC(=O)OC(C)CNC(=O)Oc2cccc(C)c2)cc1 (stereo unspecified)	0.2	-0.1%	-4.4%	11.2µM*	1.9%
CN1CCC(N(C)c2nc(-c3ccc([N+](=O)[O-])cc3)nc3ccccc23)CC1	-6.0	25.3%	3.55µM*	-94.5%	5.8%
Cc1ccc(-c2cc(-c3ccccc3)cc(-c3ccccc3)[n+]2-c2ccccc2)cc1	-0.7	50.1µM*	nt	-80.6%	1.1%[38.3 µM]
COc1cccc(CNC(=O)c2cccc(S(=O)(=O)N3CCN(C)CC3)c2)c1	-4.8	6.3%	-63.8%	-0.5%	-1.5%
Cc1nn(Cc2ccccc2Cl)c(Cl)c1C(=O)OCC(=O)NC(=O)NC1CCCCC1	1.5	-0.2%	-7.8%	16.7%	6.0%
Cc1ccc(-n2c(=O)[nH]c3ccccc3c2=O)cc1[N+](=O)[O-]	0.3	nt	nt	11.2µM*	nt
O=C(NCC(c1ccco1)N1CCCC1)c1cccc(S(=O)(=O)N2CCc3ccccc32)c1 (stereo unspecified)	-2.4	nt	-75.2%	-40.8%	-4.7%
Cc1ccc(-c2cc(-c3ccc(C)cc3)[n+](-c3ccccc3)c(-c3ccc(C)cc3)c2)cc1	-0.8	-23.3%	nt	-20.9%	-9.5%

High-throughput results (PubChem)
